Bioassay records: PubChem, National Center for Advancing Translational Sciences (NCATS)
Most compounds without a hit are left out; they make up all but 10% or so of the library.
ALDH1A1 block: inhibitors of human aldehyde dehydrogenase 1A1 | P00352 | Purified ALDH1A1, NADH fluorescence, propionaldehyde substrate | Potency, µM (top dose mostly 75.3 µM), hits mostly inhibitors | hit rate 7.3% among 220,000 | AID 1030
Target sequence (P00352 whole entry, looked up): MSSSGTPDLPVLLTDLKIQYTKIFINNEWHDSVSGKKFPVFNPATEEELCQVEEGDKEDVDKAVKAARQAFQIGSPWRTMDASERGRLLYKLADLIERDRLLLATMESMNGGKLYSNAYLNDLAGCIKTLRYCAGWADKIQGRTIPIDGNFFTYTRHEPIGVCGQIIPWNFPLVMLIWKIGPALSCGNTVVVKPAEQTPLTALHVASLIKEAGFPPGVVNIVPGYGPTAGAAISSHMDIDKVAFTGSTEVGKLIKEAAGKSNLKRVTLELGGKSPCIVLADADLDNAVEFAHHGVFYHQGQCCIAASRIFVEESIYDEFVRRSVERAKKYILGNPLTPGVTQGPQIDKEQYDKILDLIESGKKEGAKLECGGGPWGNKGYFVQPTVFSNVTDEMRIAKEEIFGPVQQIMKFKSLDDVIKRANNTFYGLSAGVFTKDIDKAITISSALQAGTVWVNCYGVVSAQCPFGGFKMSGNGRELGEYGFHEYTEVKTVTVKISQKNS
KinaseGlo FLuc: Kinase-Glo luciferase inhibition (counter-screen); Q27757; Kinase-Glo luciferase, ATP luminescence, 8 min; Potency, µM (doses to about 38.3 µM), usual class: inhibitors; hit rate 0.28% among 200,000; AID 1379; active = well fitted inhibition curve with a large enough effect; inconclusive = small, poorly fitted or top-dose-only effect; note: nearly all actives have a fitted effect of over 60% in size
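Light output from Kinase-Glo luciferase with luciferin and 10 uM ATP in 50 mM imidazole pH 7.2, KCl, MgCl2, Tween 20, BSA; compound pin-delivered, 8-min ambient incubation, then luminescence read.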
PNC assembly inh: perinucleolar compartment assembly inhibition; PC3M PTB-GFP, PNC prevalence imaging, 16 h; stronger effect = lower value; activity change (PNC), negative = inhibition, % at 10 µM; hit rate 3.1% among 140,000;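 active = readout at or below -70, meaning at least 70% loss of cells showing the perinucleolar compartment, a nuclear body marking cancer cells; inconclusive = readout between -30 and a set limit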
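Compounds are pinned in duplicate onto adhered PC3M cells stably expressing GFP-tagged PTB and incubated 16 h at 37 C. Cells are then fixed, nuclei stained with Hoechst, and PNC-positive cells counted.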
HPGD inh: inhibitors of human 15-hydroxyprostaglandin dehydrogenase (HPGD) | Potency, µM, actives largely listed as inhibitors | purified HPGD, NADH fluorescence kinetic, PGE2 substrate | hit rate 4.3% among 150,000 | P15428
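NADH formation kinetics: reaction with 30 uM PGE2 and 1 mM NAD+ (final), 20 nM enzyme, Tris-HCl pH 8 with Tween 20, after 15 min compound preincubation at room temperature. Fluorescence change, last versus first of five reads.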
Lamin A splicing: modulators of lamin A splicing; HeLa LMNA splicing GFP/RFP minigene ratio, 48 h; Potency, µM (titrated, usually from 46.1 µM), hits mostly inhibitors; hit rate 0.01% among 200,000; active = well fitted inhibition curve with a large enough effect in the signal ratio, with a control signal flat, not every such curve was filed as active; inconclusive = small, poorly fitted or top-dose-only effect, or effect the other way, or a change in a side signal; the % refers to the signal ratio
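S3 HeLa stable clones carrying a lamin A-EGFP splicing minigene plus DsRed2 were seeded at 600 cells/well in Opti-MEM with 2% FBS, pin-dosed and incubated 48 h at 37°C. Acumen cytometry (488 nm) gave the GFP/RFP total-intensity ratio.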
Hits are given with their value; 0 = inactive; ? = inconclusive; - = no result shown; [ ] = dose if it differs, or a comment. Unless noted, calls come from the whole dose curve; as a rule, active = well fitted inhibition curve with a large enough effect (not every such curve was filed as active); inconclusive = small, poorly fitted or top-dose-only effect, or another doubt; inactive = no such curve, though single readings can be large or run the other way.

SMILES	ALDH1A1 block	KinaseGlo FLuc	PNC assembly inh	HPGD inh	Lamin A splicing
Cc1ccc(C(C)NC(=O)c2c(C)noc2C)cc1C (centres undefined)	0	0	0	0	0
c1ccc(CNc2nc(-c3ccoc3)nc3ccccc23)cc1	32µM	-	-	-	?
COc1cccc(-c2cc(=O)c3cc(NC(=O)c4cccnc4)ccc3[nH]2)c1	0	0	-	0	-
COc1ccc(-c2nc3c(c4c2C[C@H](c2ccccc2)OC4)CN(S(=O)(=O)c2ccc(C#N)cc2)CC3)c(C)c1	0.5µM	0[7.66 µM]	-	0	?
CSc1nc(C)c2cc(C)oc2n1	0	0	0	0	0
Cc1ccc(NC(=O)CN2CCN(S(=O)(=O)c3ccc(C(C)C)cc3)CC2)cc1F	-	-	-	-	0
CC(NC(=O)c1ccccc1NC(=O)c1ccncc1)c1ccccc1 (centres undefined)	28µM	0	-	-	-
N/C(=N\c1nc(CSc2nnnn2-c2ccccc2)cc(=O)[nH]1)Nc1ccccc1	5.01µM	0	-	-	?
CCOC(=O)c1ccc(NC(=S)Nc2cccc(C)n2)cc1	0	0	-85	0	0
Cc1cccc(CN2CCC(CNC(=O)CCNC(=O)Cn3ccc4ccccc4c3=O)CC2)c1	0	0	?	0	0
COC(=O)c1cc(NC(=S)NCc2ccc(Cl)cc2)cc(C(=O)OC)c1	11.2µM	0	?	0	?
C[C@@H]1CC[C@H]2[C@H](C)C3[C@H](C[C@H]4[C@@H]5CC=C6C[C@@H](O)CC[C@@]6(C)[C@@H]5C[C@@H](O)[C@]34C)N2C1 (some centres undefined)	0[13.5 µM]	0[7.66 µM]	-	0	-
O=C(Nc1ccc(Cl)cc1)C1CCC(=O)N1Cc1ccccc1Cl (centres undefined)	0	0	-90.4	0	0
O=C1c2cccnc2C(Nc2ccccc2)N1Cc1ccco1 (centres undefined)	22µM	0	0	?	0
CCOc1ccccc1Nc1sc(C(=O)c2ccc(Cl)cc2)c(N)c1S(=O)(=O)c1ccccc1	-	-	-	-	0
CCCCc1ccc(N2C(=O)[C@@H]3C(CC(N)=O)NC4(C(=O)Nc5ccc(F)cc54)[C@@H]3C2=O)cc1 (some centres undefined)	14µM	0	0	0	0
O=[N+]([O-])c1ccccc1S(=O)(=O)Oc1ccccc1/C=N/n1cnnc1	0	0	?	18µM	0
O=C(c1ccc(S(=O)(=O)N2CCCCC2)cc1)N1CCN(CCN2C(=O)c3cccc4cccc(c34)C2=O)CC1	0.63µM	0	-	-	?
C=CCOC(=O)C1=C(C)N=C2SCCC(=O)N2C1c1ccc(OC(=O)c2ccco2)cc1 (centres undefined)	20µM	0	-127	0	0
COc1ccc(-n2c(=O)c(-c3ccc(F)cc3)nc3cncnc32)cc1	0	-	-	-	0
O=C(Nc1nc(-c2ccncc2)cs1)c1ccco1	0	0	?	0	0
O=c1c2ccccc2nc2sc(Nc3cccc(C(F)(F)F)c3)nn12	-	-	-	-	0
O=C(O)c1cc(-c2ccc(/C=N/N3C(=O)C4C5C=CC(CC5)C4C3=O)o2)ccc1Cl (centres undefined)	11µM	0	-	-	0
COc1ccc(C(=O)Nn2c(SCC(=O)NC3CCCCC3)nc3ccccc3c2=O)cc1	?	14µM	0	0	0
COc1ccc(NC(=O)C(NCC(C)C)c2ccccc2)cc1Cl (centres undefined)	1.4µM	0	-	-	-
SMILES	ALDH1A1 block	KinaseGlo FLuc	PNC assembly inh	HPGD inh	Lamin A splicing
Cc1cc(Cl)ccc1NC(=O)c1cc(S(=O)(=O)N2CCOCC2)cn1C	-	-	-	-	0
CC(=O)c1cc(CC=C(C)C)c(O)c(CC=C(C)C)c1O	0	0	0	0	0
COc1ccc(S(=O)(=O)N(CC(=O)N2CCOCC2)Cc2ccccc2)cc1	?	0	0	0	0
Cc1cccc(S(=O)(=O)c2cn(C)c3cc(N4CCN(c5ccc(F)cc5)CC4)c(F)cc3c2=O)c1	-	-	-	-	0
C=CSc1sc(Cl)c(N2CCOCC2)c1[N+](=O)[O-]	?	0	-	-	-
CCOc1cccc(-c2nnc3n2N=C(c2cc(OC)ccc2OC)CS3)c1	28.2µM	0	-98.6	25.1µM	?
CC1CCN(C(=S)Nc2ccc3nc4n(c(=O)c3c2)CCCCC4)CC1	?	0	?	12.6µM	?
Cc1ccccc1-n1c(=O)/c(=C\c2ccco2)s/c1=C(/C#N)C(=O)Nc1ccccc1	20µM	0	0	0	0
CC1=NOC2(C1)N(C)c1ccccc1C2(C)C (centres undefined)	0	0	0	0	0
Cc1ccc(C2=NN(CCC(=O)NCCc3cccc(C)c3)C(=O)CC2)cc1	-	-	-	-	0
CCOC(=O)C1CCCN(S(=O)(=O)c2ccc(OC)cc2)C1 (centres undefined)	3.16µM	0	0	0	0
Cc1cc(C)n(-c2ccc(C(=O)OCC(=O)Nc3ccc(S(=O)(=O)N4CCOCC4)cc3)cc2)n1	0	0	-86.8	0	0
O=C(COC(=O)c1cc[n+]([O-])cc1)Nc1ccccc1Sc1ccccc1	11.2µM	0	-	-	0
COc1ccccc1CN=Cc1[nH]c2ccc(Br)c(Cl)c2c1O	0.79µM	0	0	13µM	0
CCCC(=O)c1cc(O)c(O)cc1O	?	-	-	6.3µM	-
Cc1cc(C)c2nc3c(c([C@H](O)C4CCCCN4)c2c1)CC/C3=C/c1ccc(Cl)cc1 (some centres undefined)	0[13.5 µM]	0[7.66 µM]	-	0	-
CCOc1ccc(-n2c(=S)sc3c(=O)[nH]c(SCC(=O)C(C)(C)C)nc32)cc1	7.1µM	0	-	-	-
CC1CCc2nn(CC(=O)NCCN3CCOCC3)cc2C1 (centres undefined)	0	0	-82	0	0
O=C(Cc1ccc(Cl)cc1Cl)OCC(=O)N1CCN(C(=O)c2ccco2)CC1	14µM	0	-	-	0[9.22 µM]
CN(C)c1ncc2nc(-c3ccc(F)cc3)c(=O)n(C)c2n1	?	-	-	-	0
COC(=O)CC1C(C)(C)C(O)C2CC3=C4C=C(OC)OC(c5ccoc5)[C@]4(C)CCC3[C@@]1(C)C2=O (some centres undefined)	0	0	-	0	-
CCCCSc1nnc2[nH]c(=O)cc(N)n12	?	0	0	16µM	0
CN(C)S(=O)(=O)Nc1ccc2c(c1)Cc1ccccc1-2	0	0	0	14µM	0
COc1ccc(NC(=O)N2CCC3(CC2)CCN(S(=O)(=O)c2ccccc2)CC3)cc1	0	0	-	0	-
N#C/C(=C(/O)CSc1ccccn1)c1nc2ccccc2s1	8.9µM	0	-	-	-
SMILES	ALDH1A1 block	KinaseGlo FLuc	PNC assembly inh	HPGD inh	Lamin A splicing
Cc1cccc(CNc2cc(-c3ccoc3)ncn2)c1	?	0	-	20µM	?
O=C(NC(Cc1c[nH]c2ccccc12)c1nnc2n1CCCCC2)c1ccccc1 (centres undefined)	0	0	0	0	0
Cc1cc(C)nc(-n2nc(C)cc2NC(=O)CN2CCCC(C)C2)n1 (centres undefined)	?	0	0	0	0
Clc1cccc(-c2ccc(/C=N/n3cnnc3)o2)c1Cl	0	0	-100	?	?
O=c1c2ccccc2nc(N/N=C/c2ccc(O)cc2)n1O	10µM	11µM	?	13µM	0
CC(=O)[C@@H]1[C@H]2[C@H](C(=O)[C@H]3OC[C@@H]2O3)[C@H]2C=Cc3ccccc3N21	25.1µM	?	-	0	-
C/C(=N\NC(=O)COc1ccc(C)cc1Br)c1cc([N+](=O)[O-])cs1	0	0	-	-	0
O=C(O)c1c(NC(=O)c2cccc3ccccc23)sc2c1CCC2	?	0	?	15.8µM	0
O=C(Nc1ccc2cn[nH]c2c1)c1c(Cl)cccc1Cl	0	0	0	22µM	0
O=S(=O)(c1cccc2nsnc12)N1CCN(c2ccc(F)cc2)CC1	0	0	-	-	0[9.22 µM]
Cc1ccc(OCCn2cc(C#N)c3ccccc32)cc1	0	0	?	0	0
CC(=O)OC1CC(OC(C)=O)[C@]2(C)C(CC(=O)[C@]3(C)C2CC[C@@]2(C)C(C(=O)O)OC(=O)C4OC423)C1(C)C (some centres undefined)	0	0	-	0	-
Cc1ccc(CNC(=O)CSc2c(C(C)C)cnc3c2c(=O)n(C)c(=O)n3C)cc1	-	-	-	-	0
CC(C)CC(=O)N/C(N)=N/c1nc2ccccc2o1	0	-	-	-	-
